These results are taken from PubChem BioAssay AID602393 (Broad Institute, 2012).

Each structure is given as a SMILES string. About 7,000 (2%) of roughly 350,000 compounds were called active. Shown is part of a subset that was picked to be rich in actives. A number with no mark means an inactive call. No stated cut-off is given here; in the data, active means activation above about 40%; inconclusive means no clear call, values can overlap the other calls; inactive means below that.

This assay in a line: raisers of Bmi1 knock-in reporter signal – mouse ES cells, Bmi1 luciferase knock-in, single point, esBAF inhibitor project, primary screen (AID 602393).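 Further: 0% = median of the plate's neutral control wells and 100% = double that signal; a rise in the Bmi1 reporter signal indicates esBAF inhibition.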 Particulars: 24 h, at 12.5 µM, hits give high values, 100% = twice the neutral-well signal.
As to `C[C@H](CO)N1C[C@H](C)[C@@H](CN(C)CC2CCCCC2)Oc2ccc(NS(=O)(=O)c3cccs3)cc2CC1=O`, the reporter increase is -1.82%.

For `C[C@@H]1CN([C@H](C)CO)S(=O)(=O)c2ccc(C#C[C@@H](C)O)cc2O[C@H]1CN(C)CC1CC1`, the reporter increase is 2.12%.

For `CC(C)NC(=O)N(C)C[C@H]1OCCCC[C@H](C)Oc2ccc(NC(=O)Nc3ccc4c(c3)OCO4)cc2C(=O)N([C@H](C)CO)C[C@@H]1C`, the reporter increase is 4.2%.

For the compound `CCNC(=O)[C@@H]1[C@@H](CO)[C@@H]2Cn3c(ccc(C4=CCCC4)c3=O)[C@H]1N2Cc1ccccc1`, the reporter increase is -1.26%.

With `CC(C)NC(=O)N(C)C[C@@H]1Oc2cc(C#C[C@H](C)O)ccc2S(=O)(=O)N([C@@H](C)CO)C[C@H]1C`, the reporter increase is 0.093%.

Take `C[C@H](CO)N1C[C@H](C)[C@@H](CN(C)S(=O)(=O)c2ccc(Cl)cc2)Oc2ccc(NS(=O)(=O)c3cccs3)cc2CC1=O`: the reporter increase is 6.86%.

Take `C=CCn1c(SCn2nnc3ccccc3c2=O)nnc1-c1ccc(Cl)cc1`: the reporter increase is -8.46%.

Take `C[C@H]1CN([C@@H](C)CO)C(=O)c2cccc(NC(=O)Nc3ccccc3)c2O[C@H]1CN(C)Cc1ccc(C(F)(F)F)cc1`: the reporter increase is -0.852%.

As for `C[C@H](CO)N1C[C@H](C)[C@H](CN(C)C(=O)Nc2ccc(C(F)(F)F)cc2)Oc2ccc(NS(=O)(=O)c3ccccc3)cc2CC1=O`, the reporter increase is -4.41%.

Consider `COc1ccc(C#Cc2cnc3c(c2)C(=O)N([C@H](C)CO)C[C@@H](C)[C@H](CN(C)C(=O)Nc2cccc(OC)c2)O3)cc1`, for which the reporter increase was 4.12%.

Turning to `O=C(NC1CCC1)[C@H]1[C@H](CO)[C@H]2Cn3c(ccc(-c4ccccc4)c3=O)[C@@H]1N2Cc1cocn1`, the reporter increase was 12.8%.

Take `COc1cccc(C#Cc2cnc3c(c2)C(=O)N([C@@H](C)CO)C[C@H](C)[C@H](CN(C)CC2CC2)O3)c1`: the reporter increase is -5.64%.

For `COc1ccccc1-c1cn(CC[C@H]2CC[C@H](NC(=O)C3CCOCC3)[C@@H](CO)O2)nn1`, the reporter increase was 0.605%.

Regarding `Cc1nc(-c2ccccc2)sc1-c1nc(-c2ccccc2)ncc1S(=O)(=O)c1ccccc1`, the reporter increase was -0.228%.

For the compound `N#CNC1=NCN(CCc2ccccc2)CN1`, the reporter increase was -7.73%.

Consider `CN(C)CC(=O)Nc1ccc2c(c1)[C@@H]1C[C@H](CC(=O)NCc3ccc(-c4ccccc4)cc3)O[C@@H](CO)[C@@H]1O2`, for which the reporter increase is 16%.

As to `Cc1nc2ccccc2c(-c2ccccc2)c1C(=O)c1ccccc1`, the reporter increase is -1.09%.

In the case of `O=C(C[C@H]1C[C@H]2c3cc(NC(=O)C4CCOCC4)ccc3O[C@H]2[C@@H](CO)O1)NCC1CC1`, the reporter increase is 0.385%.

Take `C[C@H]1CCCCO[C@H](CN(C)C(=O)NC2CCCCC2)[C@@H](C)CN([C@@H](C)CO)C(=O)c2cc(NC(=O)Nc3ccc4c(c3)OCO4)ccc2O1`: the reporter increase is 44.8% (active).

On to `C=CCn1c(SCc2ccccc2)nc2c1c(=O)[nH]c(=O)n2C`, for which the reporter increase was 8.86%.

`C[C@@H]1CCCCO[C@H](CN(C)S(=O)(=O)c2ccccc2)[C@H](C)CN([C@@H](C)CO)C(=O)c2cc(N(C)C)ccc2O1`: the reporter increase is -0.863%.

`COc1cc(C(=O)NCC2(c3ccccc3)CCCC2)ccc1OC(C)C`: the reporter increase was -10.2%.

`COCOc1cc(O)c(C(=O)/C=C/c2ccc(OCOC)c(OCOC)c2)c(OCOC)c1`: the reporter increase is 15.9%.

Take `CCCNC(=O)N(C)C[C@H]1Oc2cc(-c3ccncc3)ccc2S(=O)(=O)N([C@H](C)CO)C[C@H]1C`: the reporter increase was 0.442%.

For the compound `CCOc1ccc(N(CC(=O)NCCc2ccc(F)cc2)S(=O)(=O)c2ccccc2)cc1`, the reporter increase is 1.13%.

Regarding `O=C(NCCCn1ccnc1)c1cc(Br)c(Br)s1`, the reporter increase is -10.5%.

For the compound `COC(=O)C[C@@H]1CC[C@H]2[C@H](COc3ccc(NC(=O)c4cccs4)cc3C(=O)N2C)O1`, the reporter increase is 2.44%.

As for `COCC(=O)N(C)C[C@H]1[C@@H](c2ccc(-c3cccnc3)cc2)[C@H](CO)N1C(C)=O`, the reporter increase was 3.19%.

Regarding `CCCOC(=O)C1=C(C)NC2=C(C(=O)C(C(=O)OC)C(C)C2)C1c1ccc(N(C)C)cc1` (stereo unspecified), the reporter increase was 8.57%.

For `Cc1ccc(Cc2nc(-c3cccc(C)c3)no2)cc1`, the reporter increase was 60.8% (active).

For the compound `C[C@@H]1CN([C@@H](C)CO)C(=O)c2cc(NS(=O)(=O)c3cn(C)cn3)ccc2O[C@@H](C)CCCCO[C@H]1CN(C)S(=O)(=O)c1cccs1`, the reporter increase was -0.192%.

Regarding `CSCCNC(=O)c1ccc2nc(Cc3ccccc3F)oc2c1`, the reporter increase was 70.4% (active).

`CCNC(=O)C[C@@H]1CC[C@H]2[C@@H](COC[C@@H](O)CN2C(=O)c2cc(Cl)cc(Cl)c2)O1`: the reporter increase was -3.54%.

`COc1ccc2nc(N3C(=O)C(O)=C(C(=O)c4ccco4)C3c3ccco3)sc2c1` (stereo unspecified): the reporter increase was -10.8%.

Turning to `Cc1cc(C)c(C)c(S(=O)(=O)N2CCN(C(=O)c3ccc4c(=O)n5c(nc4c3)CCC5)CC2)c1C`, the reporter increase is -1.07%.

With `C[C@@H]1CN([C@@H](C)CO)S(=O)(=O)c2ccc(C#Cc3cccnc3)cc2O[C@@H]1CN(C)C`, the reporter increase is -4.81%.

On to `Clc1ccc(CN2CCCCCC2)cc1Cl`, for which the reporter increase was -0.902%.

As for `O=C(CC(O)(C(F)(F)F)C(F)(F)F)Nc1ccc(Cl)c(Cl)c1`, the reporter increase was -47.8%.

As to `C[C@@H](NC(=O)[C@H]1[C@H](CO)[C@H]2Cn3c(cccc3=O)[C@H]2N1C(=O)C1CC1)c1ccccc1`, the reporter increase was 2.89%.

With `O=C(Cc1ccccn1)N[C@H]1CC[C@H](CCNS(=O)(=O)c2cccc(F)c2)O[C@@H]1CO`, the reporter increase is 0.895%.

Turning to `O=C(C[C@@H]1C=C[C@@H](NC(=O)c2cccnc2)[C@H](CO)O1)NCCN1CCCCC1`, the reporter increase was -3.44%.

`CN1CCN(CCNC(=O)Nc2ccccc2[N+](=O)[O-])CC1`: the reporter increase was -5.22%.

Regarding `COCCCN1C(=O)c2ccc(C(=O)Nc3ccc(OC)cc3OC)cc2C1=O`, the reporter increase was -3.26%.

`Cc1ccc(C(=O)Nc2ccc3c(c2)OCCO3)cc1S(=O)(=O)N1CCOCC1`: the reporter increase is 70.5% (active).

Turning to `CNC(=O)c1sc(NCc2ccccc2OC)nc1C`, the reporter increase was 10%.

In the case of `COc1ccc(CNC(=O)[C@H](Cc2c[nH]c3ccccc23)NC(C)=O)cc1OC`, the reporter increase is 3.18%.

In the case of `CO[C@H]1CN(C)C(=O)c2cc(NC(=O)Nc3c(C)noc3C)ccc2OC[C@@H](C)N(CCC(F)(F)F)C[C@H]1C`, the reporter increase was -21.9%.

Turning to `CCCn1nnc(NC(=O)COc2ccc(CC)cc2)n1`, the reporter increase is -6.66%.

Take `Cc1ccc(C)c(S(=O)(=O)N2CCCOC2CNC(=O)C(=O)NC2CCCCC2)c1` (stereo unspecified): the reporter increase is 51.3% (active).

Turning to `O=C(NCC[C@H]1CC[C@H](NC(=O)C2CC2)[C@@H](CO)O1)c1cc(Cl)cc(Cl)c1`, the reporter increase was 1.12%.

In the case of `COc1ccccc1N1CCN(C(=O)CSc2nnc(-c3ccoc3C)o2)CC1`, the reporter increase is -3.09%.

On to `O=C(C[C@@H]1CC[C@H](NC(=O)C2CC2)[C@@H](CO)O1)NCc1ccncc1`, for which the reporter increase is -3.99%.

As for `C[C@@H](O)C#Cc1ccc([C@H]2[C@H](CO)N3CCCCN(C(=O)c4ccc5c(c4)OCO5)C[C@@H]23)cc1`, the reporter increase was -3.75%.

For the compound `COc1ccc2c(Cl)c(-c3nnco3)sc2c1`, the reporter increase is 8.57%.

As for `COc1ccc(-c2cc(C(=O)N3CCN(c4ccc(F)cc4)CC3)no2)cc1`, the reporter increase is 5.86%.

As for `CCc1c(C)sc(NC(=O)c2cccs2)c1C(N)=O`, the reporter increase was 57.1% (active).

`CCOC(=O)Cc1csc(NC(=O)Nc2ccccc2)n1`: the reporter increase was 47.4% (active).

For `Brc1ccc2nc(-c3ccccc3)c(Cc3ccccc3)n2c1`, the reporter increase is 18%.

As for `COCC#Cc1cnc2c(c1)C(=O)N([C@@H](C)CO)C[C@@H](C)[C@@H](CN(C)C(=O)c1cccnc1)O2`, the reporter increase was 3.33%.

On to `CN1C(=O)c2cc(NC(=O)c3ccc(Cl)cc3)ccc2OC[C@@H]2O[C@@H](CC(=O)O)CC[C@H]21`, for which the reporter increase is 5.97%.

Regarding `O=C(CCSc1ccccc1)N1CCN(c2ccccc2F)CC1`, the reporter increase is 65.1% (active).

As for `C[C@@H]1CN([C@@H](C)CO)C(=O)c2cccc(N(C)C)c2O[C@@H]1CN(C)S(=O)(=O)c1ccccc1`, the reporter increase was 0.064%.

As for `O=C(Cc1ccc(Cl)cc1)NC(=S)Nc1ccccc1O`, the reporter increase was 2.82%.

With `Cc1ccn2c(=O)nc(SCC(=O)NCc3ccc(F)cc3)nc2c1`, the reporter increase is -3.54%.

As to `C[C@@H]1CN([C@@H](C)CO)C(=O)Cc2cc(NC(=O)CCN3CCOCC3)ccc2O[C@@H]1CN(C)C(=O)Nc1cccc2ccccc12`, the reporter increase is -0.153%.

Take `CCCOc1cccc(C(=O)Nc2nnn(CCC)n2)c1`: the reporter increase is 52.7% (active).

In the case of `Cc1ccc(OCc2cc(C(=O)N(C)CCc3ccccc3)no2)cc1C`, the reporter increase was 71.6% (active).

On to `Cn1c(=NC(=O)c2ccco2)sc2cccc(F)c21`, for which the reporter increase is 29%.

With `C[C@@H]1CN([C@@H](C)CO)C(=O)c2cc(C#CCN(C)C)cnc2O[C@@H]1CN(C)Cc1ccccn1`, the reporter increase is -9.33%.

On to `Cc1ccc2nc(Nc3ccccc3)cc(C)c2c1`, for which the reporter increase was 48.3% (active).

With `Cc1nn(-c2ccc([N+](=O)[O-])cc2)c(N)c1-c1ccccc1`, the reporter increase is 49.1% (active).

As to `COc1ccc(-c2ccc3c(c2)[C@@H]2[C@@H](CCN2S(=O)(=O)c2ccccc2F)[C@H](CO)N3)cc1`, the reporter increase was -0.198%.

Turning to `S=C(NCCC1=CCCCC1)Nc1ccccc1`, the reporter increase is 51.5% (active).

For the compound `CCCN1C[C@H](C)[C@@H](OC)CN(C)C(=O)c2ccc(NC(=O)C3CCOCC3)cc2OC[C@H]1C`, the reporter increase was -2.07%.

Turning to `Cc1ccc(CNC(=O)CCNC(=O)Cn2ccc3ccccc3c2=O)cc1`, the reporter increase was -7.21%.

In the case of `COc1ccc(NC(=O)Nc2ccc3c(c2)C(=O)N([C@H](C)CO)C[C@@H](C)[C@H](CN(C)C(=O)Cc2ccccc2)OCCCC[C@H](C)O3)cc1`, the reporter increase is 15.2%.
